Assay results taken from PubChem BioAssay.

Test system: Plasmodium falciparum Sir2 (PF13_0152, Sir2A)
Experiment: Plasmodium falciparum Sir2A binding compounds – biochemical, small-molecule microarray, 635 nm fluorescence, primary screen (AID 1098);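 also: score merges spot fluorescence intensity with its signal-to-noise ratio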
Settings: fluorescence 635 nm, higher = more signal

Compound | composite z-score
CC(CCN1CCCc2nc(C)c(C)cc21)=NOC[C@@H](O)COCc1ccco1 | 1.22
C#CCCCON=C1C[C@@H](O)[C@@H](O)[C@@H]2[C@@H]3C(=O)N([C@@H](C)c4ccccc4)C(=O)[C@@H]3CC[C@@H]12 | 0.563
O=C1C2=CC[C@H]3C(=O)N(Cc4ccccc4)C(=O)[C@H]3[C@H]2[C@H](O)[C@@H]2O[C@H]12 | 1.47
CC(CCC(=O)OC[C@H]1O[C@H](C#Cc2ccccc2)C=C[C@@H]1Oc1ccc(C)cc1)=NOC(C)CN1CCCCc2nc(C)c(C)cc21 (some centres undefined) | 0.508
CCOC(=O)NN=C1C[C@@H](O)[C@@H](O)[C@@H]2[C@@H]3C(=O)N(CC)C(=O)[C@@H]3CC[C@H]12 | -0.04
CON=C(C)CCN1CCCCc2nc(C)c(C)cc21 | 0.636
CO[C@@H](C1CCCCC1)[C@@H](C)[C@H](OCc1cccc(Br)c1)[C@@H](C)CO | -0.317
O=C1CCCC=C1C(O)COCc1ccccc1 (centres undefined) | 0.179
C=CC[C@@H]1C=C[C@H](ON=CC[C@@H]2C=C[C@H](OC(C)=O)[C@@H](COC(C)=O)O2)[C@@H](CO)O1 | 1.01
C[C@]12CCC3c4ccc(OCC5CO5)cc4CCC3C1CC[C@@H]2O (some centres undefined) | 0.728
COC(=O)[C@@H]1CC[C@H](C)[C@@H](c2ccc(Br)cc2)N1C[C@@H](O)CN=[N+]=[N-] | 0.0292
O=C1CCCC=C1C(O)C1CCCCC1 (centres undefined) | -0.895
CCOC(=O)[C@H](CC(C)C)NC(=O)CCC1CC(OC(=O)NCc2ccc3c(c2)OCO3)CC2(CCCC(COC(=O)NCCc3ccccc3OC)O2)O1 (some centres undefined) | 0.608

Test system: not listed separately
Experiment: probe aDKK1 binding to arrayed compounds – biochemical, biotinylated probe, 635/667 nm fluorescence, primary screen (AID 1099);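 also: score merges 667nm spot fluorescence with signal to noise across triplicate slides; reference of the scale not given here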
Settings: small-molecule microarray, higher = more signal

Compound | composite z-score
COC(=O)[C@H](C)NC(=O)CCC1CC(OC(=O)NCCc2ccc(F)cc2)CC2(CCCC(COC(=O)NCC3CCCCC3)O2)O1 (some centres undefined) | -0.262
COc1ccc2c(c1)O[C@@H](c1cccc(C(F)(F)F)c1)[C@H](O)C2=O | -0.14
CCOC(=O)[C@H](Cc1ccccc1)NC(=O)CCC1CC(OC(=O)NCc2ccc3c(c2)OCO3)CC2(CCCC(COC(=O)NCCOc3ccccc3)O2)O1 (some centres undefined) | -0.388
CC(=O)OC[C@H]1O[C@@H](ON=C(C)C)[C@H](OC(C)=O)[C@@H](OC(C)=O)[C@@H]1OC(C)=O | -0.191
CCOC(=O)[C@H](Cc1ccccc1)NC(=O)CCC1CC(OC(=O)NCc2ccc3c(c2)OCO3)CC2(CCCC(COC(=O)NCCc3ccc(Cl)cc3)O2)O1 (some centres undefined) | -0.188
O=C1C=C[C@@H](O)[C@@H]2[C@@H]3C(=O)N(Cc4ccccc4)C(=O)[C@@H]3CC[C@@H]12 | -0.262
COC(=O)C1=C(C)N(Cc2ccccc2)C2=C3C(=O)OCC[C@@H]3[C@@](O)(C(=O)OC)C(=O)N2[C@@H]1c1ccccc1 | -0.117
CCCNC(=O)OC[C@H]1O[C@H](CCON=C[C@@H](NS(=O)(=O)c2ccc(C)cc2)[C@H](C)C=CCC(=O)OC)C=C[C@@H]1Oc1ccc(OC)cc1 | -0.0175
CC=CC1=C(CO)[C@H](O)[C@H]2O[C@H]2[C@@H]1O | -0.416
COc1ccc(O[C@H]2C=C[C@@H](C#Cc3ccccc3)O[C@@H]2CO)cc1 | -0.139
COC(=O)[C@@H]1CC[C@H](C)[C@@H](c2ccc(C)cc2)N1C(=O)c1ccc(C=NOC[C@H]2O[C@H](c3ccccc3)C=C[C@@H]2Oc2ccc(OC)cc2)cc1 | -0.0428
CON=C1c2cc(OC)ccc2O[C@H](c2cccc(OC)c2)[C@H]1O | -0.0086
C[C@@H]1CC[C@H]2C(=O)OC(Cc3ccccc3)CN2[C@H]1c1ccc(Br)cc1 (some centres undefined) | -0.193
C=CCOCC1CN2[C@@H](CC[C@@H](C)[C@@H]2c2ccc(Br)cc2)C(=O)O1 (some centres undefined) | -0.182
COc1ccc(COC(=O)NN=C2C[C@@H](O)[C@@H](O)[C@@H]3[C@@H]4C(=O)N(Cc5ccccc5)C(=O)[C@@H]4CC[C@@H]23)cc1 | -0.12
COC(=O)[C@H](C)NC(=O)CCC1CC(OC(=O)NCCc2ccc(F)cc2)CC2(CCCC(COC(=O)NCCOc3ccccc3)O2)O1 (some centres undefined) | -0.244
COC(=O)[C@H](C)NC(=O)CCC1CC(OC(=O)NCCc2ccc(F)cc2)CC2(CCCC(COC(=O)NCCc3ccccc3OC)O2)O1 (some centres undefined) | -0.0554
CCOC(=O)[C@H](CC(C)C)NC(=O)CCC1CC(OC(=O)NCc2ccc3c(c2)OCO3)CC2(CCCC(COC(=O)NCCC(C)C)O2)O1 (some centres undefined) | -0.494

Compound | composite z-score
C=C(C)C(=O)OC[C@H]1CN2[C@@H](CC[C@@H](C)[C@@H]2c2ccc(Br)cc2)C(=O)O1 | -0.366
CO[C@@H]1COC(=O)[C@H](COCc2ccccc2)NC(=O)CC=C[C@@H](C)[C@H](OC)COC(=O)[C@@H](C)NC(=O)CC=C[C@H]1C | -0.556
O=C1C[C@H](c2ccccc2)[C@H](c2ccc(Br)cc2)O1 | 0.0628
CC(CCN1CCCc2nc(C)c(C)cc21)=NO[C@H](C)c1cn([C@H](CO)Cc2ccccc2)nn1 | -0.319
COC(=O)[C@@H]1CC[C@H](C)[C@@H](c2ccc(Br)cc2)N1C(=O)C(F)(F)F | -0.215
CC(CCN1CCCc2nc(C)c(C)cc21)=NOC[C@@H](O)COCc1ccco1 | 1.57
C#CCCCON=C1C[C@@H](O)[C@@H](O)[C@@H]2[C@@H]3C(=O)N([C@@H](C)c4ccccc4)C(=O)[C@@H]3CC[C@@H]12 | -0.292
O=C1C2=CC[C@H]3C(=O)N(Cc4ccccc4)C(=O)[C@H]3[C@H]2[C@H](O)[C@@H]2O[C@H]12 | -0.211
CC(CCC(=O)OC[C@H]1O[C@H](C#Cc2ccccc2)C=C[C@@H]1Oc1ccc(C)cc1)=NOC(C)CN1CCCCc2nc(C)c(C)cc21 (some centres undefined) | -0.241
CCOC(=O)NN=C1C[C@@H](O)[C@@H](O)[C@@H]2[C@@H]3C(=O)N(CC)C(=O)[C@@H]3CC[C@H]12 | -0.115
CON=C(C)CCN1CCCCc2nc(C)c(C)cc21 | -0.144
CO[C@@H](C1CCCCC1)[C@@H](C)[C@H](OCc1cccc(Br)c1)[C@@H](C)CO | -0.359
O=C1CCCC=C1C(O)COCc1ccccc1 (centres undefined) | -0.32
C=CC[C@@H]1C=C[C@H](ON=CC[C@@H]2C=C[C@H](OC(C)=O)[C@@H](COC(C)=O)O2)[C@@H](CO)O1 | 0.182
C[C@]12CCC3c4ccc(OCC5CO5)cc4CCC3C1CC[C@@H]2O (some centres undefined) | 0.527
COC(=O)[C@@H]1CC[C@H](C)[C@@H](c2ccc(Br)cc2)N1C[C@@H](O)CN=[N+]=[N-] | -0.0196
O=C1CCCC=C1C(O)C1CCCCC1 (centres undefined) | -0.214
CCOC(=O)[C@H](CC(C)C)NC(=O)CCC1CC(OC(=O)NCc2ccc3c(c2)OCO3)CC2(CCCC(COC(=O)NCCc3ccccc3OC)O2)O1 (some centres undefined) | -0.0877
